Vaccinia Venus: qHTS for Stage-Specific Inhibitors of Vaccinia Orthopoxvirus: Venus Reporter Primary qHTS | AID 720580, 2013 | 0.46% of 330,000 active | Vaccinia virus Venus reporter expression, fluorescence | Potency, µM (series often up to 36.5 µM), hits mostly inhibitors; calls by dose curve; tested in A549 cells; also: nearly all actives have a fitted effect of over 30% in size
LASV entry inh: qHTS for Inhibitors of binding or entry into cells for Lassa Virus; Lassa virus pseudotype entry inhibition, cell reporter; Potency, µM (series often up to 37.9 µM), hits mostly inhibitors; 1.2% of 300,000 active; calls by dose curve; tested in HEK293 cells; also: nearly all actives have a fitted effect of over 50% in size
Marburg entry inh: qHTS for inhibitors of binding or entry into cells for Marburg Virus | Marburg virus pseudotyped entry inhibition, cell reporter | Potency, µM (titrated, usually from 37.8 µM), actives largely listed as inhibitors | 1.8% of 300,000 active; calls by dose curve; tested in HEK293 cells
HCMV antiviral: qHTS Assay for inhibitors of the human cytomegalovirus (HCMV) | HFF cells, HCMV-luciferase reporter, 72 h; active compounds read low | activity change, negative = inhibition, % at 57.5 µM | 4.5% of 410,000 active | AID 1259415, 2018; in the data active = activity change below about -60%; inconclusive = no clear call, values can overlap the other calls; inactive = above about -39%
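Two-dose cell screen: HFF monolayers treated with compounds and infected with luciferase-expressing HCMV at 1 PFU/cell, 72 h at 37C, then lysed for luciferase measurement.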
HCV inh: qHTS Assay for Inhibitors of Hepatitis C Virus (HCV). Huh7.5.1 HCVcc-Cre infection, luciferase reporter, 44 h. Potency, µM (highest dose often 41.8 µM), most hits filed as inhibitors. 3.4% of 340,000 active; active = well fitted inhibition curve with a large enough effect; inconclusive = small, poorly fitted or top-dose-only effect, or another doubt; inactive = no such curve, though single readings can be large or run the other way
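Whole-lifecycle infectious HCVcc-Cre system; cells 1,000/well, compound then virus (~0.5 moi) added 4 h after plating, 44 h culture. Luciferase read 15 sec following 15 min substrate incubation, room temp.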
VACV mCherry inh: qHTS for Stage-Specific Inhibitors of Vaccinia Orthopoxvirus: mCherry Reporter Primary qHTS; Potency, µM (doses to about 36.5 µM), usual class: inhibitors; 0.63% of 310,000 active; AID 720579, 2013; Vaccinia virus mCherry reporter infection, fluorescence; calls by dose curve; tested in A549 cells; also: nearly all actives have a fitted effect of over 35% in size
Each line names hits and unclear results; the compound was inactive in the other large screens; ! = a repeat was not active. Sampled rows, rich in hits. Any-hit rate of the full collection: about 7.8%.

CCC(CO)Oc1cc(NCc2ccccc2)c2ncn(C(C)C)c2c1 (stereo not given)	HCMV antiviral inconclusive, HCV inh inconclusive, VACV mCherry inh inconclusive (no result: LASV entry inh, Marburg entry inh)
CC(=O)Nc1ccc(NC(=O)CCn2c(=S)oc3ccccc32)cc1	none (no result: Vaccinia Venus, LASV entry inh, Marburg entry inh, VACV mCherry inh)
COc1cc(=O)n2c(c1C(=O)NC(C)c1ccco1)CCN(C(=O)c1cc(C)cc(C)c1)CC2 (stereo not given)	none (no result: LASV entry inh, Marburg entry inh, HCMV antiviral, HCV inh)
COc1ccc(-c2csc(N(CCCN(C)C)C(=O)c3ccc(Br)cc3)n2)cc1	LASV entry inh inconclusive, Marburg entry inh inconclusive, HCMV antiviral -62.1, HCV inh inconclusive
CCc1cccc(NC(=O)Cc2ccc(OC)c(OC)c2)c1	LASV entry inh inconclusive, Marburg entry inh inconclusive, HCMV antiviral -82, HCV inh inconclusive
O=C(c1cc2ccc3cccnc3c2[nH]1)N1CCN(c2ccc(Cl)cc2)CC1	none (no result: Marburg entry inh, HCV inh)
O=C(N/N=C/C(Br)=C\c1ccccc1)c1n[nH]c2c1CCC2	Vaccinia Venus inconclusive, LASV entry inh inconclusive, Marburg entry inh inconclusive, HCMV antiviral -79, HCV inh inconclusive, VACV mCherry inh inconclusive
Nc1cnn(C2OC(CO)C(O)C2O)c(=O)n1 (stereo not given)	LASV entry inh inconclusive, Marburg entry inh inconclusive, HCMV antiviral -63.5, VACV mCherry inh inconclusive
Cn1nc(C(F)(F)F)c2cc(C(=O)O)sc21	Marburg entry inh inconclusive
Cc1ccc(C)c(Cn2c(=O)n(CCCCC(=O)NCc3ccc4c(c3)OCO4)c(=O)c3ccccc32)c1	Marburg entry inh inconclusive, VACV mCherry inh inconclusive (no result: HCV inh)
Fc1ccc2cc(C3=CCCCC3)ncc2c1	HCMV antiviral -95 (no result: Vaccinia Venus, LASV entry inh, Marburg entry inh, HCV inh, VACV mCherry inh)
Nc1nc(-c2ccc3c(c2)CCO3)cs1	LASV entry inh inconclusive
COc1ccc(NC(=O)C2CCCN(C(=O)c3cnn(-c4ccccc4)c3-n3cccc3)C2)cc1 (stereo not given)	LASV entry inh inconclusive, Marburg entry inh inconclusive, HCMV antiviral inconclusive (no result: HCV inh)
Cc1ccc2nc(Nc3nc(-c4ccccc4)cc(=O)[nH]3)nc(C)c2c1	Vaccinia Venus inconclusive, Marburg entry inh inconclusive, HCMV antiviral -67, HCV inh inconclusive (no result: VACV mCherry inh)
O=C(CCC1N=C2c3ccccc3N=C(SCc3ccc(F)cc3)N2C1=O)N1CCN(c2ccccc2)CC1 (stereo not given)	none (no result: HCV inh)
O=C(NCC1CCN(Cc2ccc(F)cc2)CC1)c1cc2ccc3cccnc3c2[nH]1	Vaccinia Venus inconclusive, LASV entry inh inconclusive, HCMV antiviral -68.1 (no result: Marburg entry inh, HCV inh)
O=C(Nc1cccnc1)c1ccc(-c2cc(Cl)ccc2Cl)o1	HCV inh 11.2µM
Cc1ccccc1CNC(=O)c1nn(-c2ccccc2F)nc1CO	none (no result: HCV inh)
CCOCCCNC(=O)/C(C#N)=C/c1ccc(Cl)c([N+](=O)[O-])c1	Marburg entry inh inconclusive, HCMV antiviral -102.0, HCV inh inconclusive
Cn1nnc2c(N3CCN(Cc4ccccc4)CC3)ncnc21	none (no result: LASV entry inh, Marburg entry inh, HCMV antiviral, HCV inh)
COC(=O)[C@H](Cc1ccccc1)N1Cc2ccccc2Oc2cc(Br)ccc2S1(=O)=O	none (no result: Vaccinia Venus, LASV entry inh, Marburg entry inh, HCV inh, VACV mCherry inh)
O=C(CCC1N=C2c3ccccc3N=C(SCc3cccc(F)c3)N2C1=O)NCCc1ccccc1 (stereo not given)	LASV entry inh inconclusive (no result: Marburg entry inh, HCV inh)
COc1ccc(C2=NS(=O)(=O)N(C)C(C(=O)NCc3ccccc3)=C2)cc1OC	HCMV antiviral -80!
COc1cc(Cl)c(NC(=O)c2cc(CN3CCCC3)on2)c(OC)c1	none (no result: HCV inh)
COc1ccc(NC(=O)c2ccc3c(=O)n(-c4ccc(OC)cc4OC)c(=S)[nH]c3c2)c(OC)c1	none
Cc1cc(N2CCCCC2)nc2ccc(NC(=O)c3cccc(Cl)c3)cc12	HCMV antiviral -62 (no result: Marburg entry inh, HCV inh)
CCN(CC)CCCNC(=O)c1c(O)c2c([nH]c1=O)CCCC2	Marburg entry inh inconclusive
O=C(NCCO)c1cc2c([nH]c3ccccc32)c(-c2ccccc2)n1	HCV inh inconclusive, VACV mCherry inh inconclusive
Cc1ccc(-c2nnn(CC(=O)N(Cc3ccco3)C(C(=O)NC(C)(C)C)c3ccc(C)o3)n2)o1 (stereo not given)	Vaccinia Venus inconclusive, LASV entry inh inconclusive, Marburg entry inh inconclusive, HCV inh 11µM, VACV mCherry inh inconclusive

Compound activity as filed in PubChem BioAssay.
